A word on the AC50: it is the concentration giving half of the maximal activity seen.

Structures are written as SMILES. Where “and” joins values, the source holds several entries; their conditions need not be identical. Equal values may be shown once. Records with an inconclusive call do not appear. Where a structure was tested more than once in an assay, its records may differ in their call. Calls of active or inactive are those of the source. Rule for the calls, unless noted: active = hit-call score of the fitted dose curve at least 0.9, where 1 is the maximum; inconclusive = response in the unintended direction; inactive = score below 0.9.

Assay [1] addresses human Dopamine Transporter (DAT), SLC6A3 (gene 6531) (UniProt Q01959). The assay can be described thus: NVS_TR_hDAT: NovaScreen (NVS) Transporter Assay for human Dopamine Transporter (DAT) (AID 2283374).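 Note: activity means loss of bound radioligand signal relative to DMSO.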 A digest of the protocol: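 hDAT membranes + tritiated/iodinated radioligand, competitive displacement; 1 h; filter scintillation readout. Single conc 25 uM (duplicate), then conc-response for actives. DMSO = negative control.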

Assay [2] concerns the target rat Serotonin Transporter (SERT), Slc6a4 (gene 25553) (UniProt P31652). The assay can be described thus: NVS_TR_rSERT: NovaScreen (NVS) Transporter Assay for rat Serotonin Transporter (SERT) (AID 2283375). A digest of the protocol:
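Filtration-based radiodetection quantified loss of specific radioligand binding in rat forebrain membranes after 1 hour of chemical exposure, relative to DMSO. Chemicals were first tested in duplicate at 25 uM.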

In assay [3] the target is human Norepinephrine Transporter (NET), SLC6A2 (gene 6530) (UniProt P23975). The assay can be described thus: NVS_TR_hNET: NovaScreen (NVS) Transporter Assay for human Norepinephrine Transporter (NET) (AID 2283377).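 For AC50: displacement of radioligand from human NET seen as loss of scintillation signal.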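 Note: cell-free membrane protein extracted from CHO cells expressing human NET.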 A digest of the protocol: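 CHO cell extracts expressing the transporter; tritiated or iodinated tracer displaced competitively; filtration plus scintillation readout at 1 h. Single-point duplicates at 25 uM, concentration series for follow-up; activity = signal drop relative to DMSO.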

Assay [4] has as its target mouse Estrogen Receptor alpha (Era), Esr1 (gene 13982) (UniProt P19785). The assay can be described thus: NVS_NR_mERa: NovaScreen (NVS) Nuclear Receptor Binding Assay for mouse Estrogen Receptor alpha (Era) (AID 2283378).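 Note: hit means loss of bound radioligand signal relative to DMSO.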 In outline: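 Extracted mouse Era incubated with tritiated or iodinated radioligand plus test chemical, 18 h. Bound fraction separated on filters, counted by scintillation. DMSO = negative control/baseline; duplicate single-point at 25 uM, then concentration-response follow-up.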

In assay [5] the target is Estrogen receptor (Homo sapiens) (UniProt P03372). The assay can be described thus: OT_ERa_GFPERaERE_0480: Odyssey Thera (OT) 8-hour HeLa Transcription Induction Assay for Estrogen Receptor (AID 2283381; active = hit-call score of the fitted dose curve at least 0.9, where 1 is the maximum; inactive = score below 0.9). In outline: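 Human cervical HeLa cells were treated for 8 hours, after which ERE-driven GFP induction was measured by fluorescence microscopy; increases over DMSO baseline defined activity.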

Assay [6] has the same target. The assay can be described thus: OT_ERa_GFPERaERE_0120: Odyssey Thera (OT) 2-hour HeLa Transcription Induction Assay for Estrogen Receptor (AID 2283382). In outline:
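Cells (human cervical HeLa) receive compound, incubate 2 hours, then are imaged for fluorescent reporter induction. Images are quantified by high content analysis, and activity is fitted as gain of signal against DMSO.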

Assay [7] deals with Agonist Androgen Response Element (ARE), AR (gene 367) (UniProt P10275). The assay can be described thus: OT_AR_ARELUC_AG_1440: Odyssey Thera (OT) 24-hour CHO-K1 Luciferase Assay for Agonist Androgen Response Element (ARE) (AID 2283379). A digest of the protocol:
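Gain-of-signal reporter endpoint: cells (CHO-K1, hamster) are treated 24 h, luciferin/ATP reagent added, and luminescence compared with DMSO baseline.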

The target of assay [8] is Estrogen receptor beta (Homo sapiens) (UniProt Q92731). The experiment in a line: OT_ER_ERbERb_1440: Odyssey Thera (OT) 24-hour HEK293T Protein-Complementation Assay for Estrogen Receptor-beta/-beta Homodimer (AID 2283380).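 Note: scored as signal increase over DMSO baseline for both agonists and antagonists.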 In outline: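 HEK293T cells stably expressing ER beta LBD (aa 310-547) homodimer fragment-complementation reporter, dosed 24 h. Cells formaldehyde-fixed, Draq5-stained; gain in nuclear (agonist) or nuclear plus cytoplasmic (antagonist) fluorescence versus DMSO read by laser scanning cytometry.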

Assay [9] has as its target human Serotonin Transporter (SERT), SLC6A4 (gene 6532) (UniProt P31645). The experiment in a line: NVS_TR_hSERT: NovaScreen (NVS) Transporter Assay for human Serotonin Transporter (SERT) (AID 2283372). As to the method:
NVS_TR_hSERT is a biochemical, single-readout assay that uses extracted gene-proteins from Human platelet membranes in a tissue-based cell-free assay. Measurements were taken 1 hour after chemical dosing in a 96-well plate.NVS_TR_hSERT is one of one assay component(s) measured or calculated from the NVS_TR_hSERT assay. It is designed to make measurements of radioligand binding, a form of binding reporter, as detected with scintillation counting signals by Filter-based radiodetection technology.Data from the assay component NVS_TR_hSERT was analyzed into 1 assay endpoint. This assay endpoint, NVS_TR_hSERT, was analyzed in the positive analysis fitting direction relative to DMSO as the negative control and baseline of activity. Using a type of binding reporter, loss-of-signal activity can be used to understand changes in the binding as they relate to the gene SLC6A4. Furthermore, this assay endpoint can be referred to as a primary readout, because the performed assay has only produced 1 assay endpoint. To generalize the intended target to other relatable targets, this assay endpoint is annotated to the transporter intended target family, where the subfamily is neurotransmitter transporter.
Binding assays used specific radioligands (tritiated, iodinated) with non-radioactive competitive displacement ligands in agonist or antagonist protocols (as indicated) and various reference compounds and inhibitors to titrate specific binding to receptors and transporters. Most enzyme assays (CYPs, kinases, phosphatases, proteases, HDACs) used recombinant protein and specific substrates (fluorescence mostly, some colorimetric and radioactive) and inhibitors, followed by a biochemical separation of substrate and product. All assays for the biochemical HTS were initially run in duplicate at a single concentration (10 uM for CYP450 assays and 25 uM for all others). […] Each assay was run with positive and negative controls, and concurrent controls on every plate. The follow-up (secondary) screen tested active chemical-pairs in concentration series, as well as a few additional assays not tested in the primary screen, some selected negative inactives, and several cases re-run in the concentration series for confirmatory purposes.

Sequence of Estrogen receptor beta (Homo sapiens) (Q92731 whole entry, looked up, the tested form may be a part): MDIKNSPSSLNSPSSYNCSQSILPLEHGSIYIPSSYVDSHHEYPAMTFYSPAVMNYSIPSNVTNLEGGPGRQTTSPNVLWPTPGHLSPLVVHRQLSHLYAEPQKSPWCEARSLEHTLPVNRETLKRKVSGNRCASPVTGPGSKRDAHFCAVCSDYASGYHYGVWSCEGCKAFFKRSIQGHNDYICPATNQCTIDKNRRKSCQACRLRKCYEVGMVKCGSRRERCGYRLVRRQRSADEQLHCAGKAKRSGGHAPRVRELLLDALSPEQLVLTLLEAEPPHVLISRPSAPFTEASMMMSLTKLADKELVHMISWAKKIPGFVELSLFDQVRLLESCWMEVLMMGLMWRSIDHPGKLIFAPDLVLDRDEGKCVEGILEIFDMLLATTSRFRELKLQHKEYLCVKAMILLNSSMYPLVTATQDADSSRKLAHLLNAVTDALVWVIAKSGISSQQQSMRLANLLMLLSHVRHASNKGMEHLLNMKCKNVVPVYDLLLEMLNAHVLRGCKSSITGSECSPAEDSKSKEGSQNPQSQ
Sequence of human Norepinephrine Transporter (NET), SLC6A2 (gene 6530) (P23975 whole entry, looked up): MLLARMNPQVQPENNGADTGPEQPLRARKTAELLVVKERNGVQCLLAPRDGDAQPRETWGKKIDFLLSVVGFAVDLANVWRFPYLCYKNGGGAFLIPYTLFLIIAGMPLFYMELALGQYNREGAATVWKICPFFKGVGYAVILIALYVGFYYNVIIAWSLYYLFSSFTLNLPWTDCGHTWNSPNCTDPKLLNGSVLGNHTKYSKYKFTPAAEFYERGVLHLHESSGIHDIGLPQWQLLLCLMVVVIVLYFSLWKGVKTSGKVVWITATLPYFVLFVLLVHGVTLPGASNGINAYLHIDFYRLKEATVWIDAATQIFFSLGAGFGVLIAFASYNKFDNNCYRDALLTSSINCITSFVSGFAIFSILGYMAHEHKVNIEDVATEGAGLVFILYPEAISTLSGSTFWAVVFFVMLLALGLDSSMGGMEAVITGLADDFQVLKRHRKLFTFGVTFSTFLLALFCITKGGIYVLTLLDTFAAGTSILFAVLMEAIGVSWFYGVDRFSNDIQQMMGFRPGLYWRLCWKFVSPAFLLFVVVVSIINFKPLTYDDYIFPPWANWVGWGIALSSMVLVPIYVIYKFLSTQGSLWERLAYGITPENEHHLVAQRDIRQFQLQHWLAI
Sequence of rat Serotonin Transporter (SERT), Slc6a4 (gene 25553) (P31652 whole entry, looked up): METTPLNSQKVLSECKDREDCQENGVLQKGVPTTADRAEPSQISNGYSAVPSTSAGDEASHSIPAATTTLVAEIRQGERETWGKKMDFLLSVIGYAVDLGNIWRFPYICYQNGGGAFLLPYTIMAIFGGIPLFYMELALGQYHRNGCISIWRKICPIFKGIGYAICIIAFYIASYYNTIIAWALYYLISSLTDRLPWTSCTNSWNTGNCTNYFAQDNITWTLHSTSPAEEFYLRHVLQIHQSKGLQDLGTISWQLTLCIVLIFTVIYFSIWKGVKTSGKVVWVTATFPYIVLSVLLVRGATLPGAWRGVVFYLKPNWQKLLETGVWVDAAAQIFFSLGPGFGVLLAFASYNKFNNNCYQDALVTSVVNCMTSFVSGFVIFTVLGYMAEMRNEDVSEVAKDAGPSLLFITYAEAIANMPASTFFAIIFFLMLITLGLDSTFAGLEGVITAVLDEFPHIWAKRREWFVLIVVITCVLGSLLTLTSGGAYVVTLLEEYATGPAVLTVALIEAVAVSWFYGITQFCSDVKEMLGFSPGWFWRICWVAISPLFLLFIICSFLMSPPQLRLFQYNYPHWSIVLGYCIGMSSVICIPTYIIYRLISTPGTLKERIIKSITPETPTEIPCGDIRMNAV
Sequence of Agonist Androgen Response Element (ARE), AR (gene 367) (P10275 whole entry, looked up): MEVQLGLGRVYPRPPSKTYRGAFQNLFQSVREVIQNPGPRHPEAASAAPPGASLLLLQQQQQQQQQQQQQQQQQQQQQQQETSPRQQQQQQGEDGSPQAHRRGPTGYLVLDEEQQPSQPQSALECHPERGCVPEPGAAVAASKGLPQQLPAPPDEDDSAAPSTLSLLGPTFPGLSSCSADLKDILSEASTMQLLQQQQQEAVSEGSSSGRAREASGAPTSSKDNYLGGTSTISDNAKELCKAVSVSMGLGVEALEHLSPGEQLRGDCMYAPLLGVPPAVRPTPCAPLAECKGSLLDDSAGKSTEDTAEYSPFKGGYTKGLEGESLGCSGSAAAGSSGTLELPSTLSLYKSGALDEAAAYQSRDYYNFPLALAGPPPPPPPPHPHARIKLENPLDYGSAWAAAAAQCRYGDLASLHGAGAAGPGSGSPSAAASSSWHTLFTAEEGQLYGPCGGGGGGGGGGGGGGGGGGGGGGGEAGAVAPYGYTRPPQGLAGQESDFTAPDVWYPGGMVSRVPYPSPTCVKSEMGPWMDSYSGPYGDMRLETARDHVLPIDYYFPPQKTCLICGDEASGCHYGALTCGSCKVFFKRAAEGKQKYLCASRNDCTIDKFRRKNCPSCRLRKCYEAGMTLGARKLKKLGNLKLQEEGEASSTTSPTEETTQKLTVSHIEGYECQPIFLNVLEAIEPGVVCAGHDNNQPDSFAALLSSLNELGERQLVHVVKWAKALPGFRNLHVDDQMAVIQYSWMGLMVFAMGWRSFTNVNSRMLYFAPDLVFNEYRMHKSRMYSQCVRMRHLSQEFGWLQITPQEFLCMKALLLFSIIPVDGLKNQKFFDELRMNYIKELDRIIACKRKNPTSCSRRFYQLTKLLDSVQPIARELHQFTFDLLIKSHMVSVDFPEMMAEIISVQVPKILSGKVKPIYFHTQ
Sequence of mouse Estrogen Receptor alpha (Era), Esr1 (gene 13982) (P19785 whole entry, looked up): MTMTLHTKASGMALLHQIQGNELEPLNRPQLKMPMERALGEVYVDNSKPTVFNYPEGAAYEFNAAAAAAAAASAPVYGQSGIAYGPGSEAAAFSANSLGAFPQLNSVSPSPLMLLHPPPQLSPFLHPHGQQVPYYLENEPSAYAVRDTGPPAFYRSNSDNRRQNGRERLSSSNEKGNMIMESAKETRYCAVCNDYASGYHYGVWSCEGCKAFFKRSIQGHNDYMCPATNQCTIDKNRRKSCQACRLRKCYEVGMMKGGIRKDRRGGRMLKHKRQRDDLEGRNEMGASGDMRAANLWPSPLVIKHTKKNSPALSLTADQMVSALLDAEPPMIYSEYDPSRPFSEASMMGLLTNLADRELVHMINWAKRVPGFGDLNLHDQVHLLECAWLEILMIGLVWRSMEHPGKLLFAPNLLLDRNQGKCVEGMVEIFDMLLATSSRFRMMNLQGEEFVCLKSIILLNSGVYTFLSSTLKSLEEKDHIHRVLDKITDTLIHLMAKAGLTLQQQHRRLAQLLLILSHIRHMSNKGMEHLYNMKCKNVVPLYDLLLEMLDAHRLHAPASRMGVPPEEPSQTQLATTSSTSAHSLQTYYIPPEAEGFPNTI
Sequence of human Dopamine Transporter (DAT), SLC6A3 (gene 6531) (Q01959 whole entry, looked up): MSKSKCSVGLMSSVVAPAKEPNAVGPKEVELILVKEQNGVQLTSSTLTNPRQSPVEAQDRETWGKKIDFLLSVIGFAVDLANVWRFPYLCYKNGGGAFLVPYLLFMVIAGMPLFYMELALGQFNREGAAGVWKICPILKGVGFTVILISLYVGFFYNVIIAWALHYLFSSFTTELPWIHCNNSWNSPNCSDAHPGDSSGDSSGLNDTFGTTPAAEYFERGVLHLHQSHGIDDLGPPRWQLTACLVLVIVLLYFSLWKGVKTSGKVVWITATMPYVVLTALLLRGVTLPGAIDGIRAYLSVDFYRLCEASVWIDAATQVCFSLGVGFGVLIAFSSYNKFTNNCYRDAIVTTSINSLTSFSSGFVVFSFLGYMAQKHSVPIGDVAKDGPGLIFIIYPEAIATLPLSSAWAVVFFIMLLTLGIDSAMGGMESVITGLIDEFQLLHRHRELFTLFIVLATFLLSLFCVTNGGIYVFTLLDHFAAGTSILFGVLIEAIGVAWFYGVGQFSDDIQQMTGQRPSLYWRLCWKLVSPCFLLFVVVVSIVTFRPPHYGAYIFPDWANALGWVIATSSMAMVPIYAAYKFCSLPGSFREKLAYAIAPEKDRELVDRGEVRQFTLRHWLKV
Sequence of Estrogen receptor (Homo sapiens) (P03372 whole entry, looked up): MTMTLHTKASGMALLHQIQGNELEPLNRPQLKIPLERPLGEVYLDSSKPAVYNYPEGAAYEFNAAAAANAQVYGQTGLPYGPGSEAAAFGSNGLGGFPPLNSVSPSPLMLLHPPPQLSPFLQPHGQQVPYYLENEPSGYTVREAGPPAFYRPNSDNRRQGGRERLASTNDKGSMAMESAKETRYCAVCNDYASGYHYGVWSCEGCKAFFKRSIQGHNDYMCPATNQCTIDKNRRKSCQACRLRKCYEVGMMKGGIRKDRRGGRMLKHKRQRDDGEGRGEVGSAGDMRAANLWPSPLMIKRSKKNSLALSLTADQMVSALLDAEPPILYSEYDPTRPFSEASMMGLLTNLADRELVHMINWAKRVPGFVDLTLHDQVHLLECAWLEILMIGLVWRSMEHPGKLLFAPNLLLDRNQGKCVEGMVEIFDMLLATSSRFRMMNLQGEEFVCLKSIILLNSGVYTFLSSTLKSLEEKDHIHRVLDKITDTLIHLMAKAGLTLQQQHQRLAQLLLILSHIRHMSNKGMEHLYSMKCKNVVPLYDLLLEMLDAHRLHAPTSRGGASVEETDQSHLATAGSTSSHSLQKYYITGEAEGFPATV

As to `CCCCCCCCCCCCCC[N+](C)(C)C`, the AC50 in [1] was 4.13 µM (active); in [2] it was 41.5 µM (active); in assay [3], 3.12 µM (active); in assay [4], 14.3 µM (active); in assay [6], 69.9 µM (active). The compound was called inactive in [5].

In the case of `O=C(O)c1ccccc1C(c1ccc(O)cc1)c1ccc(O)cc1`, the AC50 was 7.92 µM (active) and 7.1 µM (active) in [4]; 1.95 µM (active) in assay [7]. Also, the compound was classed as inactive in assay [4], in assay [7], in assay [8], in [5] and in assay [6].

In the case of `OC1CCC(C2CCCCC2)CC1` (stereo not given), the call in [4], in assay [8], in assay [5] and in [6] was inactive. Also, the AC50 in [8] is 57.8 µM (active) and 49.5 µM (active) and 59.4 µM (active).

Turning to `CC(C)(C)c1ccc(O)c(C(C)(C)C)c1`, the AC50 in assay [1] was 6.72 µM (active). The compound was classed as inactive in assay [8], in assay [5] and in [6].

With `O=C1OC2(c3ccccc31)c1cc(Br)c(O)c(Br)c1Oc1c2cc(Br)c(O)c1Br`, the result in assay [4], in assay [8], in assay [5] and in assay [6] was inactive.

On to `CC[C@H](c1ccc(O)cc1)[C@@H](CC)c1ccc(O)cc1`, for which the AC50 in assay [1] was 0.461 µM (active); in assay [4], 1.52 nM (active) and 2.29 nM (active) and 4.85 nM (active). Also, the compound was classed as inactive in assay [4] and in assay [7].

As to `NC(=O)N1C(=O)C(C(=O)c2cc(Cl)cs2)c2cc(F)c(Cl)cc21` (stereo not given), the AC50 in assay [3] was 25 µM (active). For the same compound, the result in assay [7], in assay [8], in [5] and in [6] was inactive.

Regarding `O=C(O)Cc1cc(I)c(Oc2cc(I)c(O)c(I)c2)c(I)c1`, the AC50 in assay [3] is 10.1 µM (active); in assay [5], 44.5 µM (active); in assay [6] it was 48.3 µM (active). Besides, the compound was called inactive in assay [4] and in assay [8].

Consider `OCCC(F)(F)C(F)(F)C(F)(F)C(F)(F)C(F)(F)C(F)(F)C(F)(F)C(F)(F)F`, for which the outcome in assay [4], in [8] and in assay [5] was inactive. The AC50 is 21.8 µM (active) in [7] and 3.54 µM (active) in assay [6].

For `CCCOc1sc(C(=O)N2CCC(c3cc(CN)ccc3F)CC2)c(C)c1Br`, the AC50 in [1] was 1.19 µM (active); in [2], 23.2 µM (active); in assay [3], 4.18 µM (active); in assay [4] it was 5.52 µM (active).

For the compound `C[C@@H]1C[C@H]2[C@@H]3CCC4=CC(=O)C=C[C@]4(C)[C@@]3(F)[C@@H](O)C[C@]2(C)[C@@]1(O)C(=O)COP(=O)(O)O`, the result in assay [4], in assay [8], in assay [5] and in assay [6] was inactive.

Take `C=C(C)C(=O)OCCC(F)(F)C(F)(F)C(F)(F)C(F)(F)C(F)(F)C(F)(F)F`: the call in assay [4], in [8] and in [5] was inactive. For the same compound, the AC50 in [6] is 12.5 µM (active).

For the compound `CCC(=C(c1ccc(O)cc1)c1ccc(OCCN(C)C)cc1)c1ccccc1`, the half-maximal activity concentration (AC50) is 1.48 µM (active) in assay [1] and 4.24 µM (active) in assay [3]. The compound was called inactive in [7].

As to `CC#C[C@]1(O)CC[C@H]2[C@@H]3CCC4=CC(=O)CCC4=C3[C@@H](c3ccc(N(C)C)cc3)C[C@@]21C`, the result in assay [3], in assay [4] and in assay [5] was inactive. The AC50 in assay [4] is 0.289 µM (active).

As for `COCC(C)OCC(C)O` (stereo not given), the result in [9], in assay [7], in [8], in [5] and in assay [6] was inactive.

As for `CCCCCCCCOC(=O)CCCCCCCCC(=O)OCCCCCCCC`, the compound was called inactive in [9], in assay [8], in assay [5] and in assay [6].

As for `CCCOC(=O)c1ccc(O)cc1`, the AC50 in assay [1] is 15.3 µM (active); in assay [3], 9.32 µM (active); in assay [4] it was 25 µM (active); in assay [8] it was 8.13 µM (active); in [5], 27.6 µM (active). In assay [6], the outcome was inactive.

On to `Nc1cccc2c(N)cccc12`, for which the AC50 in assay [1] was 6.65 µM (active); in assay [3], 14.3 µM (active). Besides, the outcome in assay [7], in assay [8], in assay [5] and in assay [6] was inactive.

In the case of `CCC(C)(C)C1CCC(O)CC1` (stereo not given), the AC50 in [4] was 6.46 µM (active); in [5], 16.2 µM (active) and 40.9 µM (active); in [6], 27.5 µM (active) and 24.4 µM (active). The outcome in assay [4], in [5] and in assay [6] was inactive.

`CCCCCCCCCCCCc1ccccc1S(=O)(=O)O`: the AC50 in assay [1] is 16.6 µM (active); in [3], 9.86 µM (active); in assay [4], 18 µM (active); in assay [5], 96 µM (active); in assay [6], 94.4 µM (active). Besides, the call in assay [7] and in assay [8] was inactive.

Consider `O=c1c(-c2ccc(O)cc2)coc2cc(O)ccc12`, for which, in assay [4], the AC50 is 421 nM (active) [middle of 4 runs]. Also, the compound was called inactive in [7].

As to `CC1=C(/C=C/C(C)=C/C=C/C(C)=C/C(=O)O)C(C)(C)CCC1`, the AC50 in [1] was 6.66 µM (active). The result in assay [5] and in assay [6] was inactive.

`CCCCCCCC(=O)O`: the result in assay [1], in assay [2] and in [6] was inactive. For the same compound, the half-maximal activity concentration (AC50) in [8] is 21.3 µM (active); in assay [5] it was 22.1 µM (active).

In the case of `Oc1cc2ccccc2c2ccccc12`, the call in assay [1], in [7], in [8] and in assay [6] was inactive. The AC50 is 1.89 µM (active) in assay [3] and 28.9 µM (active) in assay [5].

With `Cc1oc(-c2ccccc2)nc1CCOc1ccc(C[C@H](Nc2ccccc2C(=O)c2ccccc2)C(=O)O)cc1`, the results for the AC50 in assay [1], in assay [3] and in assay [5] were 5.28 µM (active), 7.12 µM (active) and 82.9 µM (active), respectively. For the same compound, the call in assay [7], in assay [8] and in assay [6] was inactive.

These data come from PubChem BioAssay (EPA / NIEHS).
